From the supplement of paper PMC10498489 come the findings set out here.

Structures are written as SMILES. Hit rate of the full screen: of about 2,300 compounds, about 330 (14%) showed activity.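 Rule for the calls: active = median modified Z-score above 1.96; inactive = 1.96 or below.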 Only a sample is shown.

The assay deals with HepG2 Srxn1-GFP reporter cells (+30 nM CDDO-Me). Kind of assay: Srxn1-GFP intensity median modified Z-score relative to plate median; higher = stronger NRF2 / oxidative stress reporter activation, active = hit call of the paper. The conditions noted are these: 10 µM; exposure time: 24h. A digest of the protocol:
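HepG2 Srxn1-GFP BAC reporter cells were seeded at 20,000 per well in 96-well plates and co-exposed for 24 h to compound at 10 μM and an NRF2 activator at 30 nM, with DMSO at ≤0.1%, in three replicate plates. Cells were fixed with formaldehyde, stained with Hoechst and imaged by confocal microscopy, and cytoplasmic GFP was measured per cell, with images holding under 100 cells discarded. The reported value is the median over replicates of each plate's modified Z-score of GFP intensity. For this score, scaling used 1.4826 × median absolute deviation.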
Consider `CC(C)[N+](C)(CCC(C(N)=O)(c1ccccc1)c1ccccc1)C(C)C` [euspeclibcmpd164], for which the “Srxn1-GFP intensity median modified Z-score” value was 0.396 (inactive).

`CC(C)c1cccc(C(C)C)c1O` [euspeclibcmpd699]: the “Srxn1-GFP intensity median modified Z-score” value was -0.02 (inactive).

Consider `C[C@]12CCC(=O)CC1=CC=C1C2CC[C@@]2(C)C1CC[C@@]2(O)CCC(=O)O` (some centres not stated) [euspeclibcmpd2339], for which the “Srxn1-GFP intensity median modified Z-score” value was -0.283 (inactive).

Regarding `CCC(C(=O)[C@H](C)[C@@H](O)[C@H](C)[C@@H]1O[C@@H]([C@@H](CC)C(=O)O)CC[C@@H]1C)[C@H]1OC2(C=C[C@@H](O)[C@]3(CC[C@@](C)([C@H]4CC[C@](O)(CC)[C@H](C)O4)O3)O2)[C@H](C)C[C@@H]1C` (some centres not stated) [euspeclibcmpd2084], the “Srxn1-GFP intensity median modified Z-score” value was 6.06 (active).

On to `CC(C)(C)NCC(O)c1cc(Cl)c(N)c(Cl)c1` (configuration not stated) [euspeclibcmpd1154], for which the “Srxn1-GFP intensity median modified Z-score” value was -0.331 (inactive).

`CCC(N)C(O)c1ccc(O)c(O)c1` (configuration not stated) [euspeclibcmpd646]: the “Srxn1-GFP intensity median modified Z-score” value was -0.33 (inactive).

Turning to `CN1CC(CNC(=O)OCc2ccccc2)C[C@H]2c3cccc4c3c(cn4C)CC21` (some centres not stated) [euspeclibcmpd1151], the “Srxn1-GFP intensity median modified Z-score” value is -0.466 (inactive).

Turning to `COc1cc2c(c(OC)c1OC)-c1ccc(OC)c(=O)cc1[C@@H](NC(C)=O)CC2` [euspeclibcmpd73], the “Srxn1-GFP intensity median modified Z-score” value is 13.3 (active).

With `COc1cc2c(c(OC)c1OC)-c1ccc(=O)c(O)cc1C(NC(C)=O)CC2` (configuration not stated) [euspeclibcmpd2248], the “Srxn1-GFP intensity median modified Z-score” value is -0.142 (inactive).

`CNC(=O)Oc1ccc2c(c1)[C@]1(C)CCN(C)[C@@H]1N2C` [euspeclibcmpd611]: the “Srxn1-GFP intensity median modified Z-score” value is 0.455 (inactive).

With `C[C@H]1C[C@@H](O)[C@]2(O)[C@@]13CC(=O)OC[C@@]2(C)[C@](C)(O)C(=O)C3` [euspeclibcmpd1475], the “Srxn1-GFP intensity median modified Z-score” value is 0.639 (inactive).

On to `COc1ccc(CN2CCNCC2)c(OC)c1OC` [euspeclibcmpd1198], for which the “Srxn1-GFP intensity median modified Z-score” value was 0.677 (inactive).

In the case of `CCOC(=O)c1cncn1[C@H](C)c1ccccc1` [euspeclibcmpd826], the “Srxn1-GFP intensity median modified Z-score” value is -0.145 (inactive).

Regarding `O=C(O)C1[O][Sb]2[O]C(=O)C([O]2)C(C(=O)O)[O][Sb]2[O]C(=O)C1[O]2` (configuration not stated) [euspeclibcmpd2437], the “Srxn1-GFP intensity median modified Z-score” value was 3.34 (active).

`CC(=O)OC1CN2CCC1CC2` (configuration not stated) [euspeclibcmpd385]: the “Srxn1-GFP intensity median modified Z-score” value is -0.0983 (inactive).

In the case of `O=[N+]([O-])C(Br)(CO)CO` [euspeclibcmpd2257], the “Srxn1-GFP intensity median modified Z-score” value was 6.25 (active).

Take `COc1ccc(C(=O)O)cc1OC` [euspeclibcmpd2003]: the “Srxn1-GFP intensity median modified Z-score” value was -0.455 (inactive).

Regarding `C[C@]12CC[C@H](O)CC1=CCC1C2CC[C@]2(C)C(=O)CC[C@@H]12` (some centres not stated) [euspeclibcmpd1201], the “Srxn1-GFP intensity median modified Z-score” value is -0.236 (inactive).

With `OCC(O)[C@H]1O[C@@H]2O[C@H](C(Cl)(Cl)Cl)O[C@@H]2[C@H]1O` (some centres not stated) [euspeclibcmpd1184], the “Srxn1-GFP intensity median modified Z-score” value is 0.0668 (inactive).

As to `O=C(NC(=O)c1c(F)cccc1F)Nc1cc(Cl)c(OC(F)(F)C(F)C(F)(F)F)cc1Cl` (configuration not stated) [euspeclibcmpd1213], the “Srxn1-GFP intensity median modified Z-score” value is 13.1 (active).

As for `CCC1(CC)C(=O)NC(=S)NC1=O`, the “Srxn1-GFP intensity median modified Z-score” value was 1.23 (inactive).

`O=C1C=CC(=O)c2c(O)cccc21` [euspeclibcmpd1492]: the “Srxn1-GFP intensity median modified Z-score” value is 0.761 (inactive).

Turning to `CC1=CC(=O)c2c(O)cccc2C1=O` [euspeclibcmpd1444], the “Srxn1-GFP intensity median modified Z-score” value was 67.7 (active).

Regarding `CC1(C)C2CC(=O)[C@]3(C)C(CC[C@@]4(C)[C@H](c5ccoc5)OC(=O)C5O[C@]543)[C@@]2(C)C(=O)C[C@H]1O` (some centres not stated) [euspeclibcmpd1592], the “Srxn1-GFP intensity median modified Z-score” value is -0.255 (inactive).

For the molecule `N#Cc1[nH]n(-c2c(Cl)cc(C(F)(F)F)cc2Cl)c(=N)c1[S+]([O-])C(F)(F)F` (configuration not stated) [euspeclibcmpd821], the “Srxn1-GFP intensity median modified Z-score” value is -0.323 (inactive).

`O=C1CC[C@@]2(O)[C@H]3Cc4ccc(O)c5c4C2(CCN3CC2CC2)C1O5` (some centres not stated) [euspeclibcmpd560]: the “Srxn1-GFP intensity median modified Z-score” value was -0.0532 (inactive).

As to `Cc1c[nH]cn1` [euspeclibcmpd2111], the “Srxn1-GFP intensity median modified Z-score” value is -0.158 (inactive).

As to `CC1=CCC[C@@H]2C1(C)CCC(C)[C@@]2(C)CC/C(C)=C/Cn1c[n+](C)c2c(=N)nc[nH]c21` (some centres not stated) [euspeclibcmpd1491], the “Srxn1-GFP intensity median modified Z-score” value is 13.7 (active).

As to `COc1ccc2c(c1O)[C@@]13CCN(C)[C@@H](C2)C1=CC(OC)C(=O)C3` (some centres not stated) [euspeclibcmpd1375], the “Srxn1-GFP intensity median modified Z-score” value was -0.172 (inactive).

With `CC(C)c1ccc2c(c1O)CCC1c3coc(O)c3CC[C@]21C` (some centres not stated) [euspeclibcmpd2379], the “Srxn1-GFP intensity median modified Z-score” value is -0.468 (inactive).

For `Nc1ccc([As](=O)(O)O)cc1` [euspeclibcmpd2461], the “Srxn1-GFP intensity median modified Z-score” value is 11.1 (active).

On to `O=C1CC2OCC=C3CN4CC[C@]56c7ccccc7N1C5[C@H]2[C@H]3CC46` (some centres not stated) [euspeclibcmpd327], for which the “Srxn1-GFP intensity median modified Z-score” value is -0.00366 (inactive).

With `COP(=S)(OC)Oc1ccc(SC)c(C)c1` [euspeclibcmpd1025], the “Srxn1-GFP intensity median modified Z-score” value is -0.288 (inactive).

Consider `O=C(CCCN1CCC2(CC1)C(=O)NCN2c1ccccc1)c1ccc(F)cc1` [euspeclibcmpd405], for which the “Srxn1-GFP intensity median modified Z-score” value is 10.2 (active).

Turning to `C#C[C@]1(O)CCC2C3CC=C4CC(=O)CCC4C3CC[C@@]21C` (some centres not stated) [euspeclibcmpd2279], the “Srxn1-GFP intensity median modified Z-score” value is 0.0789 (inactive).

For the molecule `C#C[C@]1(O)CCC2C3CC=C4CC(=O)CCC4C3CC[C@@]21C` (some centres not stated) [euspeclibcmpd2269], the “Srxn1-GFP intensity median modified Z-score” value is 1.21 (inactive).

As for `CCCCOC(=O)c1ccccc1C(=O)OCCCC` [euspeclibcmpd1242], the “Srxn1-GFP intensity median modified Z-score” value was -0.441 (inactive).

Take `CCCCCCCCC(=O)NCc1ccc(O)c(OC)c1` [euspeclibcmpd1268]: the “Srxn1-GFP intensity median modified Z-score” value is -0.241 (inactive).

Take `C[C@@H]1CC[C@@]2(NC1)O[C@H]1C[C@H]3C4CC=C5C[C@@H](O)CC[C@]5(C)C4CC[C@]3(C)C1[C@@H]2C` (some centres not stated) [euspeclibcmpd1732]: the “Srxn1-GFP intensity median modified Z-score” value was 0.173 (inactive).

In the case of `C[C@H]1CC[C@]2(NC1)OC1CC3C4CCC5C[C@@H](O[C@@H]6O[C@H](CO)[C@H](O[C@H]7O[C@H](CO)[C@@H](O)[C@H](O[C@@H]8OC[C@@H](O)[C@H](O)[C@H]8O)[C@H]7O[C@@H]7O[C@H](CO)[C@@H](O)[C@H](O)[C@H]7O)[C@H](O)[C@H]6O)CC[C@]5(C)C4CC[C@]3(C)C1[C@@H]2C` (some centres not stated) [euspeclibcmpd480], the “Srxn1-GFP intensity median modified Z-score” value is 71.3 (active).

`CC(=O)O[C@H]1C[C@H](O[C@H]2[C@@H](O)C[C@H](O[C@H]3[C@@H](O)C[C@H](O[C@H]4CC[C@@]5(C)C(CCC6C5C[C@@H](O)[C@]5(C)C(c7coc(O)c7)CC[C@]65O)C4)O[C@@H]3C)O[C@@H]2C)O[C@H](C)[C@H]1O[C@@H]1O[C@H](CO)[C@@H](O)[C@H](O)[C@H]1O` (some centres not stated) [euspeclibcmpd420]: the “Srxn1-GFP intensity median modified Z-score” value is -0.493 (inactive).

Turning to `CC1CCC2(OC1)OC1C(O)C3C4CCC5CC(OC6OC(CO)C(OC7OC(CO)C(O)C(OC8OCC(O)C(O)C8O)C7OC7OC(CO)C(O)C(OC8OC(CO)C(O)C(O)C8O)C7O)C(O)C6O)C(O)CC5(C)C4CCC3(C)C1C2C` (configuration not stated) [euspeclibcmpd1933], the “Srxn1-GFP intensity median modified Z-score” value was 22.3 (active).

For `CCNC1(c2cccs2)CCCCC1=O` (configuration not stated) [euspeclibcmpd629], the “Srxn1-GFP intensity median modified Z-score” value was -0.153 (inactive).

Turning to `O=C1NC(=O)C(=O)C(=O)N1` [euspeclibcmpd1767], the “Srxn1-GFP intensity median modified Z-score” value is 0.258 (inactive).

Regarding `NC(=O)C[S@@+]([O-])C(c1ccccc1)c1ccccc1` [euspeclibcmpd2097], the “Srxn1-GFP intensity median modified Z-score” value was 0.795 (inactive).

Consider `O=c1[nH]c(=O)n(Cl)c(=O)n1Cl` [euspeclibcmpd2375], for which the “Srxn1-GFP intensity median modified Z-score” value was 0.319 (inactive).

Turning to `c1cncc(C2CCCCN2)c1` (configuration not stated) [euspeclibcmpd1406], the “Srxn1-GFP intensity median modified Z-score” value was 0.116 (inactive).

With `COc1ccc2c(c1)[C@]13CCCC[C@@H]1[C@H](C2)N(C)CC3` [euspeclibcmpd87], the “Srxn1-GFP intensity median modified Z-score” value is 0.145 (inactive).

`CC1(C)C(=O)C2O[C@@H]2[C@@]2(C)C1C[C@@H](O)[C@]1(C)C2CC[C@@]2(C)[C@H](c3ccoc3)OC(=O)C3OC321` (some centres not stated) [euspeclibcmpd1634]: the “Srxn1-GFP intensity median modified Z-score” value was 0.977 (inactive).

Regarding `CC(=O)O[C@@H]1CC2C(C)(C)C(=O)C=C[C@]2(C)C2CC[C@]3(C)C(=CC(=O)O[C@H]3c3ccoc3)[C@@]21C` (some centres not stated) [euspeclibcmpd1551], the “Srxn1-GFP intensity median modified Z-score” value is 38.8 (active).

`CC(=O)OC1CC(OC(C)=O)C2(C)C(CC(OC(C)=O)C3(C)C2CCC2(C)C(c4ccoc4)C(=O)C4OC423)C1(C)C` (configuration not stated) [euspeclibcmpd1943]: the “Srxn1-GFP intensity median modified Z-score” value is 1.55 (inactive).

On to `CC1(C)C(=O)C=C[C@@]2(C)C1C[C@@H](O)[C@]1(C)C2CC[C@@]2(C)[C@H](c3ccoc3)OC(=O)C3O[C@]321` (some centres not stated) [euspeclibcmpd1629], for which the “Srxn1-GFP intensity median modified Z-score” value was 32.4 (active).

Regarding `COC(=O)C1CC(OC(C)=O)C(=O)C2C1(C)CCC1C(=O)OC(c3ccoc3)CC12C` (configuration not stated) [euspeclibcmpd1949], the “Srxn1-GFP intensity median modified Z-score” value was -0.455 (inactive).

As for `CC1(C)C2CC(=O)[C@]3(C)C(CC[C@@]4(C)[C@H](c5ccoc5)OC(=O)C5OC543)[C@@]2(C)[C@@H](O)C[C@H]1O` (some centres not stated) [euspeclibcmpd1573], the “Srxn1-GFP intensity median modified Z-score” value is -0.392 (inactive).

As to `CC(CC(C(N)=O)(c1ccccc1)c1ccccc1)N(C)C` (configuration not stated) [euspeclibcmpd819], the “Srxn1-GFP intensity median modified Z-score” value was -0.42 (inactive).

With `C[N+]12CC[C@@]34c5ccccc5N5C(=O)CC6OCC=C(C1)[C@H](CC32)[C@@H]6C54` (some centres not stated) [euspeclibcmpd1705], the “Srxn1-GFP intensity median modified Z-score” value was -0.091 (inactive).

In the case of `COc1cc2c(cc1O)CCNC2C` (configuration not stated) [euspeclibcmpd1467], the “Srxn1-GFP intensity median modified Z-score” value was -0.387 (inactive).

With `CCOP(=S)(OCC)Oc1ccc2c(C)c(Cl)c(=O)oc2c1` [euspeclibcmpd1023], the “Srxn1-GFP intensity median modified Z-score” value is 1.02 (inactive).

Regarding `C[C@H]1O[C@H](O[C@H]2[C@H](O)[C@@H](O)[C@@H](O)[C@H](O)[C@@H]2O)[C@@H](N)C[C@@H]1N=C(N)C(=O)O` [euspeclibcmpd1430], the “Srxn1-GFP intensity median modified Z-score” value was -0.17 (inactive).

For `NCCc1cc(O)c(O)cc1O` [euspeclibcmpd220], the “Srxn1-GFP intensity median modified Z-score” value was -0.288 (inactive).

For the molecule `CC[C@H]1C[N@]2CCC1C[C@@H]2[C@@H](O)c1ccnc2ccc(OC)cc12` [euspeclibcmpd2090], the “Srxn1-GFP intensity median modified Z-score” value was 0.772 (inactive).

For `C[C@]12CCC3[C@@H](CC[C@@]45OC4C(=O)C(C#N)C[C@]35C)[C@H]1CC[C@@H]2O` (some centres not stated) [euspeclibcmpd687], the “Srxn1-GFP intensity median modified Z-score” value is -0.339 (inactive).
